# mcGAS MS inh: inhibitors of mouse cGAS; Q8C6L5; recombinant mouse cGAS, cGAMP by RapidFire MS; inhibition, % at 12.5 µM; 130,000 tested, 0.18% active; AID 1259397;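 active = inhibition of cGAS enzyme activity at or above 60%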;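 note: enzyme stimulated by 45 bp dsDNA with ATP and GTP substrates; cGAMP share of summed cGAMP plus half ATP and half GTP signals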
# Target sequence (Q8C6L5 whole entry, looked up): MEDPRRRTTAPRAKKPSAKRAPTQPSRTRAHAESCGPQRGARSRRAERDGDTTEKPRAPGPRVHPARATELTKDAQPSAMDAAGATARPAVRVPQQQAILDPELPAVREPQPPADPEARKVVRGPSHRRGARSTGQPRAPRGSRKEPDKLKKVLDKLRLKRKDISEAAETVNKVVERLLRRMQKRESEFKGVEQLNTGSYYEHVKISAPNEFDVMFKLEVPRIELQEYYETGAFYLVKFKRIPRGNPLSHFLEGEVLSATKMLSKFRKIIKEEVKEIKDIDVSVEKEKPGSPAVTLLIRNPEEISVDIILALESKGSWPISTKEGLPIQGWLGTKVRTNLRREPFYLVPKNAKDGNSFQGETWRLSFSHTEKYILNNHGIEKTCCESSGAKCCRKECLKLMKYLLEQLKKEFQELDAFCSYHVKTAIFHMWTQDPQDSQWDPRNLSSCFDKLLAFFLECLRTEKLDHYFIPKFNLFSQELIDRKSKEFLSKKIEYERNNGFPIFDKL
# Active calls of the source: *; ! = repeats disagree. The full list was thinned out, with hits kept by preference.
SMILES,mcGAS MS inh
COc1cccc2c1C(=O)c1c(O)c3c(c(O)c1C2=O)C[C@@](O)(C(=O)CO)C[C@@H]3O[C@H]1C[C@H](N)[C@H](O)[C@H](C)O1,96*
COC(=O)Nc1ccccc1OCc1cnc(C)s1,-5
O=C1CN(C(=O)c2ccn(-c3ccccc3Cl)n2)c2ccccc2N1,-13
Cc1nn2c(nc(NC3CCCCCC3)c3ccccc32)c1Cl,-4
COC1CN(C(=O)c2cc(S(=O)(=O)N(C)C)ccc2Cl)C1,-11
COC(=O)[C@@H]1C[C@@H](N(C)C)CN1C(=O)c1ncccc1OC,1
CCN1C(=O)NC(c2ccccc2[N+](=O)[O-])C(C(=O)OCCOC)=C1C (configuration not stated),-8
Cc1ccc(S(=O)(=O)c2nc(S(C)(=O)=O)sc2NC2CCS(=O)(=O)C2)cc1 (configuration not stated),-7
CCN1C(=Cc2ccc3cc(C)ccc3[n+]2CC)Sc2ccccc21,11
CC(C)C1CN(C(=O)c2cnc3ccccn23)CCCN1CC1CC1 (configuration not stated),13
N#Cc1c(C2CCOC2)cc(-c2ccc(O)cc2)nc1N (configuration not stated),-14
O=c1[nH]n2c(=O)c3ccccc3nc2c2ccccc12,90*
O=c1c2ccccc2nc2c3ccccc3c(NCc3ccccn3)nn12,3
N#CCSc1n[nH]c(CCc2nc(SCC#N)n[nH]2)n1,-5
CCOc1cc(C2=NN(c3ccc(C)cc3)C(=O)CC2)ccc1O,8
O=S(=O)(c1ccccc1NC(C1CC1)C1CC1)C(F)(F)F,-19
Cc1ccccc1CC(C)(C)NC(=O)NCCn1ccnc1,-5
Cn1c2c(c(=O)n(C)c1=O)C1(NC(=O)N2)C(=O)Nc2ccccc21 (configuration not stated),-3
N#CC(=Cc1ccc(F)cc1)c1nnc2n1CCCCC2,44
c1ccc2c(c1)ncn1nc(CN3CCCCC3)nc21,-5
CC(C)C(=O)Nc1cc(C2CC2)nn1C1CCS(=O)(=O)C1 (configuration not stated),82*
O=C(CCC1CCN(C(=O)CC2CCC(=O)N2)CC1)NCc1cccc(Cl)c1 (configuration not stated),-5
NC(Cc1ccc(F)cc1)c1csc(Nc2ccc(C(F)(F)F)cn2)n1 (configuration not stated),67*
CC1ON=C(c2ccco2)N(Cc2ccc(S(C)(=O)=O)cc2)C1=O (configuration not stated),66*
COc1cc(-c2ccc(=O)n(Cc3cccc4ccccc34)n2)cc(OC)c1OC,-18
SMILES,mcGAS MS inh
COc1cccc2c1C(=O)c1c(O)c3c(c(O)c1C2=O)C[C@@](O)(C(C)=O)C[C@@H]3OC1CC(N)C(O)C(C)O1 (some centres not stated),93*
NC(Cc1ccc(C(F)(F)F)cc1)c1csc(Nc2ccccn2)n1 (configuration not stated),-15
CCCCCCCCCCCC[N+](C)(C)CCOc1ccccc1,9
COCCNC(=O)CNC(=O)COc1ccc2c3c(c(=O)oc2c1)CCC3,-5
Cc1nn(CC(=O)NC2CC2)c(C)c1[N+](=O)[O-],17
O=C(O)C12CC3CC(CC(C3)C1)C2,-3
CN(C)c1nc2nonc2nc1NC1CCC1,-4
O=S(=O)(CC1CC1)c1ncc(CN2CCOCC2)n1CC1CCCO1 (configuration not stated),-6
C=CCN(CC=C)C(=O)CN1[C@@H]2CC[C@H]1CC(O)C2 (some centres not stated),-23
CC(C)(C)/[N+]([O-])=C/c1ccc(S(=O)(=O)O)cc1S(=O)(=O)O,-6
Cc1ccc(C(=O)Nc2ccc(S(=O)(=O)O)c3cc(S(=O)(=O)O)cc(S(=O)(=O)O)c23)cc1NC(=O)c1cccc(NC(=O)Nc2cccc(C(=O)Nc3cc(C(=O)Nc4ccc(S(=O)(=O)O)c5cc(S(=O)(=O)O)cc(S(=O)(=O)O)c45)ccc3C)c2)c1,93*
Cc1ccc(N2Cc3ccccc3C2=O)cc1,-5
CCOc1cc(-c2[nH]c(=S)[nH]c(=O)c2C#N)ccc1O,99*
COc1cccc(-c2nc(-c3c[nH]c4ccccc34)cs2)c1OC,-2
Cc1coc(-c2ccc(C)c(NC(=O)c3cccc(NS(C)(=O)=O)c3)c2)n1,-9
Cc1nc(CCN)cc(N2CCC(N3CCCC3)CC2)n1,-12
Cc1nc2nc(C)c(Br)c(=O)n2[nH]1,69*
Nc1nc(N)nc(CN2CCCC(C(F)(F)F)C2)n1 (configuration not stated),-27
CCn1cc(C(=O)O)c(=O)c2cc3c(cc21)OCO3,-9
O=C(C=Cc1c(F)cccc1Cl)N1CCN(S(=O)(=O)c2cccc(F)c2)CC1,-5
O=C(O)C=Cc1ccc([N+](=O)[O-])o1,2
CCOC(=O)c1[nH]nc2c1C(=O)N(CC)C2=O,62*
Cc1ccc(C2([N+](=O)[O-])C(=O)c3ccccc3C2=O)cc1,90*
COCCN(Cc1ccco1)C(=O)CNc1ccccc1Cl,5
N#CC(=Cc1ccc(O)c(O)c1)c1nnc2n1CCCCC2,-1
SMILES,mcGAS MS inh
COc1ccccc1OCCN1C(=O)C2(OCCCO2)c2cc(C)ccc21,-7
O=C(O)C12CCCC(Br)(CCC1)C2,2
COC(=O)N(C)CCCC(=O)NC1CC1c1ccccc1Cl (configuration not stated),-2
Cc1nc(CCN)cc(N2CC3C[C@@H]4CC2C[C@H](C3)C4)n1,9
N#Cc1c(-c2ccco2)[nH]c(=S)[nH]c1=O,13
Cc1ccc(S(=O)(=O)C(C)c2ncc(C(C)(C)C)o2)cc1C (configuration not stated),-14
COc1ccc(Cl)cc1CN1C(=O)CON=C1c1ncccc1C,-2
Cc1c(C(=O)N(C)C(C)C2CC2)cnn1-c1ccc(Br)cc1 (configuration not stated),-5
Cc1ccccc1CC1(CO)CCCN(C(=O)CN2CCOc3ccccc3C2)C1 (configuration not stated),-9
Cc1cc(CNC(=O)c2cc3ncccn3n2)c2[nH]c(C)c(C)c2c1,0
CCn1cc(C(=O)O)c(=O)c2cnc(N3CCCC3)nc21,78*
CC1CC(Sc2nnc(-c3cccs3)n2C2CC2)C(=O)O1 (configuration not stated),0
COc1ccc(S(=O)C(C)c2ncc(C(C)(C)C)o2)cc1OC (configuration not stated),68*
COCCS(=O)(=O)N(Cc1ccco1)c1ccc(F)cc1F,-48
COc1cc(C=C2SC(=S)NC2=O)cc(OC)c1,-5
Cc1cccc(S(=O)(=O)N[C@@H]2CCCCC2NC(=O)[C@H]2CCCN2)c1 (some centres not stated),-6
COc1ccc(NC(=O)Nc2ccc(N3CCCCC3)cc2)cc1,-13
CC(NC(N)=O)C1CC2CCC1C2 (configuration not stated),-22
S=c1[nH]nc(-c2sc3ccccc3c2Cl)o1,92*

# From PubChem BioAssay
